Measurements published in PubChem BioAssay (NCI).
The panel holds about 83,000 compounds, 20% with a hit somewhere; the sample as a whole holds those more often.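 Cell lines were cultured in 96-well plates, exposed to a single compound concentration, and assessed for percent growth 48 hours later.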 Calls of active or inactive are those of the source. How the source made its calls: active means growth percent below 10; inactive means the rest.

Key:
Experiment in all cases: NCI-60 one-dose screen, 48 h (100 = growth as untreated, 0 = no growth, -100 = all killed)
Conditions in all cases: 10 µM
SK-MEL-2 melanoma = tested on: SK-MEL-2 melanoma
EKVX NSCLC = tested on: EKVX NSCLC
UO-31 renal = tested on: UO-31 renal
TK-10 renal = tested on: TK-10 renal
ACHN renal = tested on: ACHN renal
CAKI-1 renal = tested on: CAKI-1 renal
A498 renal = tested on: A498 renal
CCRF-CEM leukemia = tested on: CCRF-CEM leukemia
MOLT-4 leukemia = tested on: MOLT-4 leukemia
SR leukemia = tested on: SR leukemia
RPMI-8226 leukemia = tested on: RPMI-8226 leukemia
OVCAR-8 ovarian = tested on: OVCAR-8 ovarian
OVCAR-5 ovarian = tested on: OVCAR-5 ovarian
OVCAR-4 ovarian = tested on: OVCAR-4 ovarian
SK-OV-3 ovarian = tested on: SK-OV-3 ovarian
IGROV1 ovarian = tested on: IGROV1 ovarian
OVCAR-3 ovarian = tested on: OVCAR-3 ovarian
HS 578T breast = tested on: HS 578T breast
NCI/ADR-RES ovarian = tested on: NCI/ADR-RES ovarian
SN12C renal = tested on: SN12C renal

Measured: growth

CCCCn1c(=O)[nH]c(N)c(C(c2ccc(Cl)cc2)c2c(N)[nH]c(=O)n(CCCC)c2=O)c1=O
active: SK-MEL-2 melanoma 6.4% | MOLT-4 leukemia -11.8%
inactive: EKVX NSCLC 48.6% | UO-31 renal 95.4% | TK-10 renal 50.7% | ACHN renal 67.2% | CAKI-1 renal 90.7% | A498 renal 89.3% | CCRF-CEM leukemia 16.7% | SR leukemia 24.2% | RPMI-8226 leukemia 25.5% | OVCAR-8 ovarian 46.7% | OVCAR-5 ovarian 87.8% | OVCAR-4 ovarian 42.7% | SK-OV-3 ovarian 56.5% | IGROV1 ovarian 46% | OVCAR-3 ovarian 27.2% | HS 578T breast 50.6% | NCI/ADR-RES ovarian 103%

COC(=O)CCCCCCCCC(C)c1ccc(C(C)=O)cc1 (stereo not drawn)
inactive: SK-MEL-2 melanoma 96% | EKVX NSCLC 95.3% | UO-31 renal 96.9% | TK-10 renal 98.3% | ACHN renal 99.3% | CAKI-1 renal 97.6% | A498 renal 112% | CCRF-CEM leukemia 111% | MOLT-4 leukemia 89.8% | SR leukemia 94.2% | RPMI-8226 leukemia 121% | OVCAR-8 ovarian 104% | OVCAR-5 ovarian 98.4% | OVCAR-4 ovarian 120% | SK-OV-3 ovarian 102% | IGROV1 ovarian 110% | OVCAR-3 ovarian 108% | HS 578T breast 93.9% | NCI/ADR-RES ovarian 103%

O=C(N/N=C/c1ccccc1O)c1ccccc1
active: SK-MEL-2 melanoma -3.08% | CAKI-1 renal 7.12% | CCRF-CEM leukemia -28.1% | RPMI-8226 leukemia -30.3%
inactive: EKVX NSCLC 21.7% | SN12C renal 47.2% | TK-10 renal 46% | ACHN renal 13% | A498 renal 71.4% | MOLT-4 leukemia 14.7% | SR leukemia 16.9% | OVCAR-5 ovarian 47% | OVCAR-4 ovarian 21.4% | SK-OV-3 ovarian 40.3% | IGROV1 ovarian 22.1% | OVCAR-3 ovarian 10.9% | HS 578T breast 82.9% | NCI/ADR-RES ovarian 13.4%

CC(CNC(Cc1ccccc1)c1ccccc1)NC(Cc1ccccc1)c1ccccc1 (stereo not drawn)
inactive: SK-MEL-2 melanoma 73.3% | EKVX NSCLC 26.8% | UO-31 renal 37.6% | TK-10 renal 60.6% | ACHN renal 47.7% | CAKI-1 renal 15.6% | A498 renal 74.5% | CCRF-CEM leukemia 35.2% | MOLT-4 leukemia 14.9% | OVCAR-8 ovarian 49.5% | OVCAR-5 ovarian 46.3% | OVCAR-4 ovarian 31.7% | SK-OV-3 ovarian 81.7% | IGROV1 ovarian 39% | OVCAR-3 ovarian 47.3% | HS 578T breast 75.2% | NCI/ADR-RES ovarian 50%
active: SR leukemia -19.7% | RPMI-8226 leukemia -34.6%

O=c1cc(CSc2nnc(-c3ccccc3)n2-c2ccc(F)cc2)c2ccc3ccccc3c2o1
inactive: SK-MEL-2 melanoma 79.7% | EKVX NSCLC 95.3% | UO-31 renal 65.6% | TK-10 renal 104% | ACHN renal 99% | CAKI-1 renal 88.6% | A498 renal 118% | CCRF-CEM leukemia 108% | MOLT-4 leukemia 82.7% | SR leukemia 88.5% | RPMI-8226 leukemia 101% | OVCAR-8 ovarian 93% | OVCAR-5 ovarian 94% | OVCAR-4 ovarian 99.2% | SK-OV-3 ovarian 99.7% | IGROV1 ovarian 92.2% | OVCAR-3 ovarian 97.5% | HS 578T breast 103% | NCI/ADR-RES ovarian 84.3%

CCSc1nc2c([nH]1)c(=O)n(C)c(=S)n2C
inactive: SK-MEL-2 melanoma 111% | EKVX NSCLC 95.5% | SN12C renal 107% | TK-10 renal 101% | ACHN renal 102% | CAKI-1 renal 100% | A498 renal 108% | CCRF-CEM leukemia 100% | MOLT-4 leukemia 108% | RPMI-8226 leukemia 112% | OVCAR-8 ovarian 108% | OVCAR-5 ovarian 99.1% | OVCAR-4 ovarian 114% | SK-OV-3 ovarian 103% | IGROV1 ovarian 116% | OVCAR-3 ovarian 112% | HS 578T breast 115% | NCI/ADR-RES ovarian 105%

COc1ccccc1Cn1cc2c(c1-c1ccccc1)CCc1cnoc1-2
inactive: SK-MEL-2 melanoma 49.2% | EKVX NSCLC 46.3% | UO-31 renal 34.1% | TK-10 renal 81.4% | ACHN renal 49.3% | A498 renal 43.2% | CCRF-CEM leukemia 30.5% | MOLT-4 leukemia 38.8% | SR leukemia 26.3% | RPMI-8226 leukemia 38.8% | OVCAR-8 ovarian 56% | OVCAR-5 ovarian 77.2% | OVCAR-4 ovarian 61.4% | SK-OV-3 ovarian 19.1% | IGROV1 ovarian 44.8% | NCI/ADR-RES ovarian 21.3%
active: CAKI-1 renal 4.31% | OVCAR-3 ovarian 6.99% | HS 578T breast 9.97%

O=c1oc2c3ccc4cnccc4c3[nH]c2c2ccccc12
active: SR leukemia -51.3% | RPMI-8226 leukemia -21.8%
inactive: SK-MEL-2 melanoma 67.1% | EKVX NSCLC 74.2% | SN12C renal 73.8% | TK-10 renal 79.3% | ACHN renal 63.5% | CAKI-1 renal 54.3% | A498 renal 55.5% | MOLT-4 leukemia 13.7% | OVCAR-8 ovarian 24.3% | OVCAR-5 ovarian 46.8% | OVCAR-4 ovarian 25.2% | SK-OV-3 ovarian 89.1% | IGROV1 ovarian 21.2% | OVCAR-3 ovarian 38.2% | HS 578T breast 68.1% | NCI/ADR-RES ovarian 71.5%

CCN(CC)CCOC(=O)c1ccc(N=Nc2ccc(O)c(OC)c2)cc1
inactive: SK-MEL-2 melanoma 87.8% | EKVX NSCLC 99.2% | UO-31 renal 87.8% | TK-10 renal 87.2% | ACHN renal 105% | CAKI-1 renal 97.4% | A498 renal 80.8% | CCRF-CEM leukemia 99.5% | MOLT-4 leukemia 93.8% | SR leukemia 84.8% | RPMI-8226 leukemia 99.7% | OVCAR-8 ovarian 95.1% | OVCAR-5 ovarian 95.4% | OVCAR-4 ovarian 111% | SK-OV-3 ovarian 105% | IGROV1 ovarian 104% | OVCAR-3 ovarian 98.6% | HS 578T breast 98.7% | NCI/ADR-RES ovarian 101%

CC1(C)CNC(=O)N1
inactive: SK-MEL-2 melanoma 98.8% | EKVX NSCLC 96% | UO-31 renal 87.7% | TK-10 renal 97.7% | ACHN renal 110% | CAKI-1 renal 97.1% | A498 renal 95.5% | CCRF-CEM leukemia 95.4% | MOLT-4 leukemia 101% | SR leukemia 95.2% | RPMI-8226 leukemia 95.8% | OVCAR-8 ovarian 99.8% | OVCAR-5 ovarian 108% | OVCAR-4 ovarian 99.7% | SK-OV-3 ovarian 95.6% | IGROV1 ovarian 99.9% | OVCAR-3 ovarian 108% | HS 578T breast 98.8% | NCI/ADR-RES ovarian 109%

CCC(OC(=O)CC(C)C)c1ccccc1 (stereo not drawn)
inactive: SK-MEL-2 melanoma 100% | EKVX NSCLC 99.4% | UO-31 renal 95.1% | TK-10 renal 91.1% | ACHN renal 104% | CAKI-1 renal 97.9% | A498 renal 102% | CCRF-CEM leukemia 104% | MOLT-4 leukemia 98.1% | SR leukemia 101% | RPMI-8226 leukemia 105% | OVCAR-8 ovarian 93.4% | OVCAR-5 ovarian 104% | OVCAR-4 ovarian 112% | SK-OV-3 ovarian 102% | IGROV1 ovarian 111% | OVCAR-3 ovarian 107% | HS 578T breast 104% | NCI/ADR-RES ovarian 98.8%

CC(=O)OC1Oc2ccccc2-c2oc(=O)c(-c3ccc(F)cc3)cc21 (stereo not drawn)
inactive: SK-MEL-2 melanoma 86.2% | EKVX NSCLC 34.2% | SN12C renal 88.3% | TK-10 renal 92.9% | ACHN renal 104% | CAKI-1 renal 93.1% | CCRF-CEM leukemia 91.5% | MOLT-4 leukemia 88.6% | SR leukemia 65.3% | RPMI-8226 leukemia 90.8% | OVCAR-5 ovarian 104% | OVCAR-4 ovarian 88.6% | SK-OV-3 ovarian 92.6% | IGROV1 ovarian 59.8% | OVCAR-3 ovarian 110% | NCI/ADR-RES ovarian 96.4%
active: A498 renal -16.1% | HS 578T breast -26.6%

COC(=O)[C@]12CC[C@@H](C)[C@H](C)[C@@H]1C1=CC[C@@H]3[C@@]4(C)CC(=O)[C@H](O)[C@@](C)(CO)[C@@H]4C(=O)C[C@@]3(C)[C@]1(C)CC2
inactive: TK-10 renal 22.1% | OVCAR-5 ovarian 50.7% | OVCAR-4 ovarian 13.8%
active: SK-MEL-2 melanoma -4.44% | EKVX NSCLC 3.1% | UO-31 renal -75.4% | ACHN renal -51.5% | CAKI-1 renal -66.4% | A498 renal -11.3% | CCRF-CEM leukemia -13.7% | MOLT-4 leukemia -31.8% | SR leukemia -51.3% | RPMI-8226 leukemia -32.2% | OVCAR-8 ovarian -8.97% | SK-OV-3 ovarian 3.85% | IGROV1 ovarian -27.7% | OVCAR-3 ovarian -27.3% | HS 578T breast -1.78% | NCI/ADR-RES ovarian -24.3%
